High-throughput results deposited in PubChem by National Center for Advancing Translational Sciences (NCATS).
Compounds with a hit are over-represented: about 11% of the library has one in this group of screens.
GoLoco inh red: inhibitors of human Gai1-RGS12 GoLoco interaction (red fluorophore). P63096. Gai1:RGS12 GoLoco peptide FP, rhodamine, 10 min. Potency, µM (top dose mostly 61.6 µM), without a hit: top-dose activity, negative = inhibition, usual class: inhibitors. 230,000 tested, 0.44% active. AID 880; active = well fitted inhibition curve with a large enough effect, not every such curve was filed as active; inactive = no such curve, though single readings can be large or run the other way; note: potency is the fitted concentration of half-maximal effect; % is set by controls: 0 for no effect and ±100 for the full control effect; nearly all actives have a fitted effect of over 30% in size
HttQ103 aggreg: inhibitors of mutant huntingtin aggregate formation in PC12 cells. AID 1688. 220,000 tested, 1.1% active. PC12 HttQ103-GFP aggregates, Acumen cytometry, 40 h. Potency, µM (top dose mostly 46.1 µM), inactives show at the top dose activity change, negative = inhibition, most hits filed as inhibitors; active = well fitted curve in the direction sought with a large enough effect; inconclusive = small, poorly fitted or top-dose-only effect, or another doubt; inactive = no such curve, though single readings can be large; an effect the other way counts as inactive or inconclusive; note: potency is the fitted concentration of half-maximal effect; % is set by controls: 0 for no effect and ±100 for the full control effect; nearly all actives have a fitted effect of over 60% in size
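PC12 cells with ecdysone-inducible HTT exon1 Q103-GFP, induced by 100 nM tebufenozide, given compounds in a concentration series. GFP aggregates (1–25 um, 6 SD above background) counted in lysates by laser-scanning cytometry, 488 nm excitation.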
HPGD block: HPGD (human) dehydrogenase inhibition. P15428. purified HPGD, NADH fluorescence kinetic, PGE2 substrate. Potency, µM, for the others: top-dose activity change, negative = inhibition, most hits filed as inhibitors. 150,000 tested, 4.3% active; note: potency is the fitted concentration of half-maximal effect; % is set by controls: 0 for no effect and ±100 for the full control effect
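20 nM HPGD preincubated 15 min at room temperature with compound in 50 mM Tris-HCl pH 8, 0.01% Tween 20. Started with 1 mM NAD+ and 30 uM prostaglandin E2; NADH fluorescence (360/450 nm) read 5 times over 30-s intervals, last minus first.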
ALDH1A1 block: blocks purified human ALDH1A1 activity; P00352; Purified ALDH1A1, NADH fluorescence, propionaldehyde substrate; Potency, µM (titrated, usually from 75.3 µM), inactives show at the top dose activity, negative = inhibition, usual class: inhibitors; 220,000 tested, 7.3% active;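 note: potency is the fitted concentration of half-maximal effect; plate controls were no enzyme wells and a reference inhibitor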
Target sequence (P00352 whole entry, looked up): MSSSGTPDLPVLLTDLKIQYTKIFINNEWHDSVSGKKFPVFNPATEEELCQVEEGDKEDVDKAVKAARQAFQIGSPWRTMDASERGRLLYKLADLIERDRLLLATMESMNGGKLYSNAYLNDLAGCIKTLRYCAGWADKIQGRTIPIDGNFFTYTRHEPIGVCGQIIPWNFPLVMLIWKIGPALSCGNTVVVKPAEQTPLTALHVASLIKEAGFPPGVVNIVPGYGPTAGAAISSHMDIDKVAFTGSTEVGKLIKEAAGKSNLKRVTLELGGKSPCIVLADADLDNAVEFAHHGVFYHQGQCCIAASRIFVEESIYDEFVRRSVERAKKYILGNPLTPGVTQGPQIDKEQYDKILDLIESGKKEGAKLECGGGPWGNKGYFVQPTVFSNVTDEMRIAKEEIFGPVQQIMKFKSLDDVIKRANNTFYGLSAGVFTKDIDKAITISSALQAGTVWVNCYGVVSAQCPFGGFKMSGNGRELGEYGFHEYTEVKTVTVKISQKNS
HTT ATP protect: protects HTT-Q103 PC12 cells, measured by ATP; PC12 HTT-Q103 induced, cytoprotection, ATP luminescence, 40 h; Potency, µM (top dose mostly 56.4 µM), for the others: cytoprotection (ATP increase), actives largely listed as activators; 230,000 tested, 0.14% active; AID 1471; active = well fitted curve in the direction sought with a large enough effect; inconclusive = small, poorly fitted or top-dose-only effect, or another doubt; inactive = no such curve, though single readings can be large; an effect the other way counts as inactive or inconclusive; note: potency is the fitted concentration of half-maximal effect; % of control where 0% means no effect; nearly all actives have a fitted effect of over 45% in size
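Rat PC12, Q103 Htt exon1-GFP fusion, ecdysone promoter; tebufenozide inducer 100 nM final; compound titration; qHTS, 1500 cells/well; ATPlite luminescent read.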
PNC inhibitor: perinucleolar compartment assembly inhibition; PC3M PTB-GFP, PNC prevalence imaging, 16 h; hits give low values; activity change (PNC), negative = inhibition, % at 10 µM; 140,000 tested, 3.1% active; AID 2417;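 active = readout at or below -70, meaning at least 70% loss of cells showing the perinucleolar compartment, a nuclear body marking cancer cells; inconclusive = readout between -30 and a set limit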;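 note: plate controls were DMSO wells for no effect and camptothecin positive control wells for full effect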
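Read-out is percentage of cells bearing a perinucleolar compartment, from automated 20x imaging of fixed, Hoechst-stained PC3M PTB-GFP cells. Cells were seeded 4 h, then exposed 16 h to compound (23 nl of library stock) in duplicate plates.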
* hit, by the source's call; ? = inconclusive; . = not tested or not shown; [ ] = another dose, or the depositor's remark. Unless noted, calls come from the whole dose curve; as a rule, active = well fitted inhibition curve with a large enough effect (not every such curve was filed as active); inconclusive = small, poorly fitted or top-dose-only effect, or another doubt; inactive = no such curve, though single readings can be large or run the other way.

SMILES | GoLoco inh red | HttQ103 aggreg | HPGD block | ALDH1A1 block | HTT ATP protect | PNC inhibitor
Cc1ccc(Nc2nnc(SCC(=O)NCCN3C(=O)CSC3=O)s2)cc1 | 8% | 9% | -11% | ? | -4%[10 µM] | -17
COc1ccc(CN2CCc3cc(OC)c(OC)cc3C2)cc1O | 0% | -4%[9.22 µM] | . | -11% | 19%[10 µM] | .
CNC(=O)CSc1cnc2ccccc2n1 | 9% | 17% | . | 6% | ? | .
Cc1nnc(SCc2nnc(-c3cccs3)o2)n1C | -5% | 10% | . | -2% | 4% | .
O=C1c2cccc(OCc3ccc(F)cc3)c2CCN1Cc1ccc(F)cc1 | 11% | 20µM* | -18% | 17% | 30%[10 µM] | 2
CC(Cl)C(=O)NN=C(c1ccccc1)c1ccccc1 (stereo not given) | 1% | 9%[9.22 µM] | . | 1µM* | -38%[1.9 µM] | .
N#CCC(=O)NNC(=S)Nc1ccccc1C(F)(F)F | 4% | ? | . | 18µM* | -12% | .
COc1ccc(-c2nc(C)sc2C)cc1 | 4% | 10% | 28µM* | ? | -11%[10 µM] | 15
Cc1ccc(C(=O)NCc2ccccn2)c(Cl)c1 | 33% | 8% | 14µM* | 9% | -23% | 11
CCOC(=O)NCC(C)(C)CNC(=O)OCC | 4% | -17% | -6% | 3% | -5% | -117*
N#CC(c1ccc(F)cc1)c1ccc(C(=O)c2ccccc2)cc1 (stereo not given) | 6% | -8%[9.22 µM] | 14µM* | -39% | 22% | ?
c1ccc(CNc2oc(-c3ccccc3)nc2-c2ccccc2)cc1 | 0% | . | -10% | -12% | -2% | .
Cc1cc(C)cc(N(CC(=O)Nc2ccccc2-c2ccccc2)S(=O)(=O)c2ccccc2)c1 | -35% | -14% | 10µM* | -3% | 3%[10 µM] | 37
Cc1ccc(CN(Cc2cc3cc4c(cc3[nH]c2=O)OCCO4)Cc2nnnn2Cc2ccco2)cc1 | 168% | -12% | ? | ? | 1% | -4
COc1ccc(CCN(C)S(=O)(=O)c2ccc(Cl)nc2)cc1OC | -6% | -16% | . | ? | -20% | .
CN1CCN(c2nc(-c3ccccc3)nc(-c3ccc(F)cc3)c2C#N)CC1 | 3% | -3% | . | 0% | . | .
CCN(CC)c1ccc(N=Cc2ccc([N+](=O)[O-])o2)cc1 | 15% | 14µM* | -11% | ? | 3%[10 µM] | ?
CCOC(=O)CSc1snnc1-c1ccccc1 | 0% | 20% | -4% | 1% | 15% | 11
COc1ccc(S(=O)(=O)Nc2cccc(Cl)c2)cc1OC | 1% | 0% | -19% | ? | -17% | 19
CC1C=C[C@@H]2[C@H](C1)C(=O)N(Cc1ccccc1)[C@H]2c1ccccc1Br (stereo not given in full) | 6% | . | -10% | ? | -117% | .
CCCCC1(C)NC(=S)N2N1C(=S)NC2(C)CCCC (stereo not given) | 7% | -11%[9.22 µM] | . | . | 1%[10 µM] | .
O=S(=O)(c1ccccc1)c1nc(NCc2cccnc2)sc1Cl | 12% | 6% | . | -5% | -14%[10 µM] | .
C=CCn1c(Cc2cccc3ccccc23)n[nH]c1=S | 13% | 15% | 28µM* | -8% | 21%[10 µM] | -25
c1ccc2c(c1)c1ccccc1n2Cn1c2ccccc2c2ccccc21 | 6%[14.2 µM] | . | -13% | -7%[13.5 µM] | 15%[10 µM] | .
O=C(NC1CC1)c1cc(F)c(F)cc1Cl | -3% | 9% | 22µM* | 1% | -13% | -5
SMILES | GoLoco inh red | HttQ103 aggreg | HPGD block | ALDH1A1 block | HTT ATP protect | PNC inhibitor
COc1cc([C@@H]2C[C@H]3CN(c4ccccc4)C(=O)[C@]34CCCN24)cc(OC)c1OC | 33% | 1%[9.22 µM] | . | 0% | 11%[10 µM] | .
CCOc1ccc(NC(=O)C(Cc2ccccc2)N2C(=O)c3cccc4cccc(c34)C2=O)cc1 (stereo not given) | -5% | 6%[9.22 µM] | . | 13% | -10%[10 µM] | .
Cc1ccccc1CSCC(=O)NCc1ccco1 | 42% | -1% | 11µM* | 16µM* | . | 24
Oc1cc(O)c2c(c1)O[C@H](c1ccc(O)c(O)c1)[C@@H](O)[C@@H]2c1c(O)cc(O)c2c1O[C@@H](c1ccc(O)c(O)c1)[C@H](O)C2 | 5%[14.2 µM] | . | 0% | 2%[13.5 µM] | -4%[10 µM] | .
CC(=O)O[C@@H]1CC[C@]2(C)C(=C[C@@H]([C@@H]3C=C4C[C@@H](OC(C)=O)CC[C@]4(C)C4=C3[C@H]3C[C@@H]5O[C@@]6(CC[C@H](C)CO6)[C@@H](C)[C@@H]5[C@@]3(C)CC4)C3=C2CC[C@@]2(C)[C@H]4[C@@H](C)[C@]5(CC[C@H](C)CO5)O[C@@H]4C[C@H]32)C1 | 0%[14.2 µM] | . | -5% | ? | -11%[10 µM] | .
CC(C)NC(=O)COC(=O)c1cc(F)c(F)cc1Cl | -15% | -21% | ? | 1% | -3% | -7
Cc1ccc2c(c1)nnn2C1CCN(C(=O)C23CC4CC(CC(C4)C2)C3)CC1 | 6% | -26% | 5% | 18µM* | ? | ?
COc1ccccc1NC=C1C(=O)OC(C)(C)OC1=O | 1% | 8%[9.22 µM] | -15% | 0.35µM* | -10% | 46
CCN(CC)CCNC(=O)c1c(C)[nH]c(/C=C2\C(=O)Nc3ccc(F)cc32)c1C | -6% | ? | . | . | -353% | .
Cc1ccccc1NC(=S)NCc1ccc(Cl)cc1 | 11% | 25% | 16µM* | ? | 12%[10 µM] | 42
COc1cc(O)c2c(=O)cc(-c3ccccc3)oc2c1 | 6% | -5%[9.22 µM] | -4% | 6% | -2%[1.9 µM] | .
